According to ChEMBL document CHEMBL1157539, “Thousands of chemical starting points for antimalarial lead identification” (Nature, 2010):

These compounds were tested on Plasmodium falciparum (assay: GSK_TCMDC: Inhibition of Plasmodium falciparum Dd2 in whole red blood cells, using parasite LDH activity as an index of growth. Test compounds present at 2uM).
Format: functional

| SMILES | Inhibition |
| --- | --- |
| Cc1ccc(O)cc1Nc1ccnc2cc(-c3csc(CN4CCN(C)CC4)n3)ccc12 | 77% |
| CCOc1ccc(Nc2ccc3nonc3c2S(=O)(=O)Nc2ccc(OCC)cc2)cc1 | 93% |
| Cc1cc(NCCCOc2ccc(Cl)cc2)nc(NCc2ccccc2)n1.Cl | 20% |
| CCCNCc1ccc(-c2ccc(CN(CCOC)C(=O)CC3CCCC3=O)cc2)nc1.O=C(O)C(F)(F)F (stereo not given) | 9% |
| O=C(NCCc1ccc(Cl)c(Cl)c1)C1CCCN(C(=O)c2ccc(O)c(-c3ccc(Cl)c(Cl)c3)c2)C1 (stereo not given) | 65% |
| Cc1cccc2nc(-c3ccc(-c4ccc(CN5CCC(CO)CC5)cc4)s3)[nH]c12.O=C(O)C(F)(F)F | 82% |
| Cc1cc(I)ccc1Nc1nc2nonc2nc1Nc1ccc(I)cc1C | 96% |
| Cc1cc([N+](=O)[O-])ccc1N1CCN(CCCCNC(=O)c2ccc(NC(=O)c3ccc(Cl)cc3)cc2)CC1 | 0% |
| CC(C)(C)c1ccc2[nH]c(-c3ccc(/C=C/C(=O)NCc4ccc(Cl)c(Cl)c4)cc3)nc2c1 | 17% |
| CCCCCCNC(=O)C1Cc2c([nH]c3ccccc23)C2(CCN(CCc3ccccc3)CC2)N1 (stereo not given) | 34% |
| COC(=O)C1(NC(=O)c2ccc(-n3nc(C)c(-c4ccccc4)c3N)cc2)CCCC1 | 81% |
| O=[N+]([O-])c1cccc(Nc2cncc(-c3ccc(CO)cc3)c2)c1 | 96% |
| CCNc1cc(CC)nc(Nc2ccc(C)cc2)n1 | 24% |
| Cn1nc(C(F)(F)F)c(-c2ccc(Br)cc2)c1NC(=O)Nc1ccc(F)cc1F | 99% |
| CNC(=O)COC(=O)c1c2c(nc3ccccc13)C(=Cc1ccc3c(c1)OCO3)CCC2 | 36% |
| CCc1cc2c(=O)c(-c3nc(C)cs3)c([C@H](N)Cc3ccc(O)cc3)oc2cc1O.O=C(O)C(F)(F)F | 19% |
| CC(C)c1ccc(NC(=O)NCC2CCCN(CCCCCNC(=O)/C=C/c3ccc(Cl)c(Cl)c3)C2)cc1 (stereo not given) | 6% |
| CN1CCCc2ccc(NC(=O)C=Cc3ccc(-c4ccc(F)cc4F)o3)cc2C1.O=C(O)C(F)(F)F | 20% |
| COc1ccc(-c2ccc(NC(=O)c3cccc(Cl)c3)cc2)cc1CN1CCC(O)CC1.O=C(O)C(F)(F)F | 12% |
| O=C(C1CCCCC1)N1CCOC(CCN2CCC(c3ccccc3)CC2)(c2ccc(Cl)c(Cl)c2)C1 (stereo not given) | 86% |

| SMILES | Inhibition |
| --- | --- |
| O=C(Nc1ccc(F)cc1)c1cnc(N2CCN(c3ccncc3)CC2)c(Cl)c1.O=C(O)C(F)(F)F | 81% |
| O=C(N[C@@H](Cc1ccccc1)C(=O)NC1CCCc2ccccc21)c1ccc(O)c(-c2cccc(C(F)(F)F)c2)c1 (stereo not given in full) | 41% |
| CCc1c[nH]c2c(N3CCCS3(=O)=O)cc(C(=O)N[C@@H](Cc3ccccc3)[C@H](O)CNC3CCCCC3)cc12.O=CO | 89% |
| Cc1cccc2nc(-c3cccc(-c4ccc(NC(=O)CC5NC(=O)c6ccccc65)cc4)c3)[nH]c12 (stereo not given) | 67% |
| CC[C@H](C)CNC(=O)c1ccnc(-c2cccc(CN(C)C3CCN(C)CC3)c2)c1.O=C(O)C(F)(F)F | 33% |
| O=C(NC1CCN(Cc2ccc3c(c2)OCCO3)CC1)c1ccc(-c2cccc(C(F)(F)F)c2)s1.O=C(O)C(F)(F)F | 35% |
| O=C(NCCCCN1CCC(c2ccc3ccccc3c2O)CC1)c1ccc(NC(=O)c2ccc(Cl)cc2)cc1 | 89% |
| O=C(Nc1ccccc1)Nc1ccc(-n2ccc(C(F)(F)F)n2)cc1 | 85% |
| O=C(Cn1nc(Br)nc1[N+](=O)[O-])NCC1CCCCC1 | 57% |
| O=C(NCc1cccc(C(F)(F)F)c1)C(c1cc2ccccc2o1)N1CCN(C(c2ccccc2)c2ccccc2)CC1 (stereo not given) | 80% |
| COc1ccc2nccc([C@@H](O)CN3CCC(NC(=O)C(c4cc5ccccc5o4)N4CCC(Cc5ccccc5)CC4)CC3)c2c1 (stereo not given in full) | 82% |
| COc1ccccc1NC(=O)Nc1cccc(-c2ccc(-c3nc4cccc(C)c4[nH]3)s2)c1 | 46% |
| O=C(/C=C/c1ccc(-c2nc3ccc(Cl)cc3[nH]2)cc1)NC1CCN(Cc2ccccc2)CC1 | 92% |
| Cc1cccc(Nc2nc(C)cc(N3CCCN(CC4CCCCC4)CC3)n2)c1 | 21% |
| CCN(CC)CCCC(C)Nc1ccnc2ccc(-c3ccccc3)cc12 (stereo not given) | 21% |
| Br.CC1(C)N=C(N)N=C(N)N1OCc1cccc(C#N)c1 | 2% |
| COc1ccc2c(O)c(C3CCC(c4ccc(Cl)cc4)CC3)c(C)nc2c1 (stereo not given) | 84% |
| O=C(NCC1CCC(CNCCc2ccccc2)CC1)Nc1ccc(Cl)c(Cl)c1 (stereo not given) | 0% |
| CC1(C)N=C(N)N=C(N)N1OCCCc1ccccc1.Cl | 94% |
| Fc1ccc2[nH]c(-c3cccc(-c4cccc(CNCC5CCCO5)c4)c3)nc2c1.O=C(O)C(F)(F)F (stereo not given) | 94% |

What follows are compounds tested on HepG2 (assay: GSK_TCMDC: Percent inhibition of human HepG2 cell line. Test compounds present at 10uM.).
Format: functional

| SMILES | Inhibition |
| --- | --- |
| Cc1ccc(O)cc1Nc1ccnc2cc(-c3csc(CN4CCN(C)CC4)n3)ccc12 | 6% |
| CCOc1ccc(Nc2ccc3nonc3c2S(=O)(=O)Nc2ccc(OCC)cc2)cc1 | 6% |
| Cc1cc(NCCCOc2ccc(Cl)cc2)nc(NCc2ccccc2)n1.Cl | 45% |
| CCCNCc1ccc(-c2ccc(CN(CCOC)C(=O)CC3CCCC3=O)cc2)nc1.O=C(O)C(F)(F)F (stereo not given) | 5% |
| O=C(NCCc1ccc(Cl)c(Cl)c1)C1CCCN(C(=O)c2ccc(O)c(-c3ccc(Cl)c(Cl)c3)c2)C1 (stereo not given) | 0% |
| Cc1cccc2nc(-c3ccc(-c4ccc(CN5CCC(CO)CC5)cc4)s3)[nH]c12.O=C(O)C(F)(F)F | 15% |
| Cc1cc(I)ccc1Nc1nc2nonc2nc1Nc1ccc(I)cc1C | 78% |
| Cc1cc([N+](=O)[O-])ccc1N1CCN(CCCCNC(=O)c2ccc(NC(=O)c3ccc(Cl)cc3)cc2)CC1 | 33% |
| CC(C)(C)c1ccc2[nH]c(-c3ccc(/C=C/C(=O)NCc4ccc(Cl)c(Cl)c4)cc3)nc2c1 | 41% |
| CCCCCCNC(=O)C1Cc2c([nH]c3ccccc23)C2(CCN(CCc3ccccc3)CC2)N1 (stereo not given) | 41% |
| COC(=O)C1(NC(=O)c2ccc(-n3nc(C)c(-c4ccccc4)c3N)cc2)CCCC1 | 9% |
| O=[N+]([O-])c1cccc(Nc2cncc(-c3ccc(CO)cc3)c2)c1 | 16% |
| CCNc1cc(CC)nc(Nc2ccc(C)cc2)n1 | 22% |
| Cn1nc(C(F)(F)F)c(-c2ccc(Br)cc2)c1NC(=O)Nc1ccc(F)cc1F | 16% |
| CNC(=O)COC(=O)c1c2c(nc3ccccc13)C(=Cc1ccc3c(c1)OCO3)CCC2 | 7% |
| CCc1cc2c(=O)c(-c3nc(C)cs3)c([C@H](N)Cc3ccc(O)cc3)oc2cc1O.O=C(O)C(F)(F)F | 11% |
| CC(C)c1ccc(NC(=O)NCC2CCCN(CCCCCNC(=O)/C=C/c3ccc(Cl)c(Cl)c3)C2)cc1 (stereo not given) | 87% |
| CN1CCCc2ccc(NC(=O)C=Cc3ccc(-c4ccc(F)cc4F)o3)cc2C1.O=C(O)C(F)(F)F | 8% |
| COc1ccc(-c2ccc(NC(=O)c3cccc(Cl)c3)cc2)cc1CN1CCC(O)CC1.O=C(O)C(F)(F)F | 15% |
| O=C(C1CCCCC1)N1CCOC(CCN2CCC(c3ccccc3)CC2)(c2ccc(Cl)c(Cl)c2)C1 (stereo not given) | 6% |

| SMILES | Inhibition |
| --- | --- |
| O=C(Nc1ccc(F)cc1)c1cnc(N2CCN(c3ccncc3)CC2)c(Cl)c1.O=C(O)C(F)(F)F | 41% |
| O=C(N[C@@H](Cc1ccccc1)C(=O)NC1CCCc2ccccc21)c1ccc(O)c(-c2cccc(C(F)(F)F)c2)c1 (stereo not given in full) | 0% |
| CCc1c[nH]c2c(N3CCCS3(=O)=O)cc(C(=O)N[C@@H](Cc3ccccc3)[C@H](O)CNC3CCCCC3)cc12.O=CO | 6% |
| Cc1cccc2nc(-c3cccc(-c4ccc(NC(=O)CC5NC(=O)c6ccccc65)cc4)c3)[nH]c12 (stereo not given) | 30% |
| CC[C@H](C)CNC(=O)c1ccnc(-c2cccc(CN(C)C3CCN(C)CC3)c2)c1.O=C(O)C(F)(F)F | 0% |
| O=C(NC1CCN(Cc2ccc3c(c2)OCCO3)CC1)c1ccc(-c2cccc(C(F)(F)F)c2)s1.O=C(O)C(F)(F)F | 99% |
| O=C(NCCCCN1CCC(c2ccc3ccccc3c2O)CC1)c1ccc(NC(=O)c2ccc(Cl)cc2)cc1 | 34% |
| O=C(Nc1ccccc1)Nc1ccc(-n2ccc(C(F)(F)F)n2)cc1 | 15% |
| O=C(Cn1nc(Br)nc1[N+](=O)[O-])NCC1CCCCC1 | 0% |
| O=C(NCc1cccc(C(F)(F)F)c1)C(c1cc2ccccc2o1)N1CCN(C(c2ccccc2)c2ccccc2)CC1 (stereo not given) | 0% |
| COc1ccc2nccc([C@@H](O)CN3CCC(NC(=O)C(c4cc5ccccc5o4)N4CCC(Cc5ccccc5)CC4)CC3)c2c1 (stereo not given in full) | 11% |
| COc1ccccc1NC(=O)Nc1cccc(-c2ccc(-c3nc4cccc(C)c4[nH]3)s2)c1 | 19% |
| O=C(/C=C/c1ccc(-c2nc3ccc(Cl)cc3[nH]2)cc1)NC1CCN(Cc2ccccc2)CC1 | 3% |
| Cc1cccc(Nc2nc(C)cc(N3CCCN(CC4CCCCC4)CC3)n2)c1 | 20% |
| CCN(CC)CCCC(C)Nc1ccnc2ccc(-c3ccccc3)cc12 (stereo not given) | 0% |
| Br.CC1(C)N=C(N)N=C(N)N1OCc1cccc(C#N)c1 | 57% |
| COc1ccc2c(O)c(C3CCC(c4ccc(Cl)cc4)CC3)c(C)nc2c1 (stereo not given) | 2% |
| O=C(NCC1CCC(CNCCc2ccccc2)CC1)Nc1ccc(Cl)c(Cl)c1 (stereo not given) | 24% |
| CC1(C)N=C(N)N=C(N)N1OCCCc1ccccc1.Cl | 64% |
| Fc1ccc2[nH]c(-c3cccc(-c4cccc(CNCC5CCCO5)c4)c3)nc2c1.O=C(O)C(F)(F)F (stereo not given) | 40% |
